From PubChem BioAssay (NCATS) come the findings set out here.

Each structure is given as a SMILES string. Results filed as inconclusive are left out. A call without a number means that no potency is given here. A structure can be active in one record and inactive in another. Calls of active or inactive are those of the source. Calls follow the shape of the dose curve; as a rule, active = well fitted inhibition curve with a large enough effect; inconclusive = small, poorly fitted or top-dose-only effect; inactive = flat fitted curve, though single readings scatter.
Also: nearly all actives have a fitted effect of over 60% in size.

The subject of one test is NIH3T3. The test is described as follows: Cytotoxic Profiling of Annotated Libraries Using Quantitative High-Throughput Screening (AID 1296008). Also: potency is read from the fitted curve at half-maximal effect. The following applies: Five cell lines viability, CellTiter-Glo ATP luminescence, 48-72 h; max response: stronger effect = lower value. The gist of the method:
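Cytotoxicity was measured as CellTiter-Glo ATP luminescence, read after 10 min at room temperature. Compound treatment of the cells lasted 48 or 72 hr at 37 degrees Celsius in a qHTS format.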
For the compound `CCCC(C(=O)OCCN(CC)CC)(c1ccccc1)c1ccccc1`, the max response was -27.5% (inactive).

For the compound `OCCN1CCN(CCCN2c3ccccc3C=Cc3ccccc32)CC1`, the compound was called inactive.

For `CCCN1C[C@H](CSC)C[C@@H]2c3cccc4[nH]cc(c34)C[C@H]21`, the Potency is 21.1 µM (active) and the max response is -7.31% (inactive).

Consider `CCN(CC)CCCN(c1ccccc1)C1Cc2ccccc2C1`, for which the max response is -8.45% (inactive).

Regarding `CN(C(=O)CCCOc1ccc2[nH]c(=O)ccc2c1)C1CCCCC1`, the max response was -24.3% (inactive).

Regarding `CCc1cccc(N(C)C(N)=Nc2cccc3ccccc23)c1`, the max response is -9.35% (inactive).

Consider `NC1=NCC2c3ccccc3Cc3ccccc3N12` (configuration not stated), for which the max response is -2.29% (inactive).

As to `COc1ccc2c(c1OC)C(=O)O[C@@H]2[C@H]1c2c(cc3c(c2OC)OCO3)CCN1C`, the max response is -0.798% (inactive).

As to `COc1ccc(CN(CCN(C)C)c2ccccn2)cc1`, the max response is 2.14% (inactive).

Turning to `COCCOC(=O)C1=C(C)NC(C)=C(C(=O)OC(C)C)C1c1cccc([N+](=O)[O-])c1` (configuration not stated), the max response is -6.33% (inactive).

For the compound `C[C@]12CC[C@@H]3c4ccc(O)cc4C[C@@H](CCCCCCCCCS(=O)CCCC(F)(F)C(F)(F)F)[C@H]3[C@@H]1CC[C@@H]2O` (some centres not stated), the max response is -7.29% (inactive).

Consider `CC(=O)[C@@]1(O)CC[C@H]2[C@@H]3CCC4=CC(=O)CC[C@]4(C)[C@H]3CC[C@@]21C`, for which the max response was 2.18% (inactive).

For the next test, the system named is HACAT. The test is described as follows: qHTS assay to identify novel small-molecules to repurpose for Merkel cell carcinoma treatment (AID 1296009). The note with it: MCC and control cell lines, CellTiter-Glo viability, 72 h; at 44.8 µM (top of the series) unless noted. The gist of the method: (§1)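 Cell viability, measured as CellTiter-Glo luminescence, was normalized between DMSO and no-cell wells. The cells had been exposed to 8- or 11-point compound dilutions for 72 hr at 37 degree celsius.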
On to `CCN(CC)CCOCCOC(=O)C1(c2ccccc2)CCCC1`, for which the compound was called inactive.

Take `OCCN1CCN(CCCN2c3ccccc3C=Cc3ccccc32)CC1`: the outcome was inactive.

For `CSc1ccc(C(=O)c2[nH]c(=O)[nH]c2C)cc1`, the compound was classed as inactive.

`CC1=NS(=O)(=O)c2cc(Cl)ccc2N1`: the compound was called inactive.

Regarding `CN(C)CC[C@@H](c1ccc(Br)cc1)c1ccccn1`, the outcome was inactive.

Take `CCN(CC)CCCN(c1ccccc1)C1Cc2ccccc2C1`: the outcome was inactive.

In the case of `CN1CCN(CC(=O)N2c3ccccc3C(=O)Nc3cccnc32)CC1`, the outcome was “inactive [at 4.96 µM]”.

`COc1ccc(CN(CCN(C)C)c2ccccn2)cc1`: the outcome was inactive.

For the compound `COCCOC(=O)C1=C(C)NC(C)=C(C(=O)OC(C)C)C1c1cccc([N+](=O)[O-])c1` (configuration not stated), the compound was classed as inactive.

In the case of `Cc1cccc(C)c1NC(=O)C(C)N` (configuration not stated), the compound was called inactive.

Take `COc1cc2c(cc1OC)-c1cc(=Nc3c(C)cc(C)cc3C)n(C)c(=O)n1CC2`: the result was inactive.

Take `c1cc(CN2CCCCC2)cc(OCCCNc2nc3ccccc3s2)c1`: the call was inactive.

Turning to `CC(C)NCC(O)c1cc(O)cc(O)c1` (configuration not stated), the result was inactive.

As to `CNCCCN1c2ccccc2CCc2ccccc21`, the compound was classed as inactive.

For the compound `COCCc1ccc(OCC(O)CNC(C)C)cc1` (configuration not stated), the outcome was inactive.

For the compound `CCOC(=O)C1=C(C)NC(C)=C(C(=O)OC)C1c1cccc(Cl)c1Cl` (configuration not stated), the call was inactive.

In the case of `CN(C)CCN(Cc1cccs1)c1ccccn1`, the compound was called inactive.

For another test, the system named is HEK293T. The description is as above. The following applies: MCC and control cell lines, CellTiter-Glo viability, 72 h; at 44.8 µM (top of the series) unless noted. A digest of the protocol: as §1
On the technique in general: Cellular ATP, detected with luciferase, serves as a proxy for viable cell number.
Take `CCCCNC(=O)NS(=O)(=O)c1ccc(C)cc1`: the compound was called inactive.

On to `CN(C)C(=O)Oc1ccc[n+](C)c1`, for which the compound was called inactive.

Turning to `CCn1nc(C(=O)O)c(=O)c2cc3c(cc21)OCO3`, the result was inactive.

As for `COCCc1ccc(OCC(O)CNC(C)C)cc1` (configuration not stated), the outcome was inactive.

Another test relates to MCC-13. Described as above. The note with it: MCC and control cell lines, CellTiter-Glo viability, 72 h; series mostly up to 46 µM. The gist of the method:
as §1
Consider `CCN(CC)CCOCCOC(=O)C1(c2ccccc2)CCCC1`, for which the Potency result was “inactive”.

As to `OCCN1CCN(CCCN2c3ccccc3C=Cc3ccccc32)CC1`, the Potency entry is “inactive”.

Consider `CCCCNC(=O)NS(=O)(=O)c1ccc(C)cc1`, for which the Potency result was “inactive”.

In the case of `Fc1ccc(C(c2ccc(F)cc2)N2CCN(C/C=C/c3ccccc3)CC2)cc1`, the Potency entry is “inactive”.

On to `CSc1ccc(C(=O)c2[nH]c(=O)[nH]c2C)cc1`, for which the Potency entry was “inactive”.

Take `CN(C)C(=O)Oc1ccc[n+](C)c1`: the Potency result is “inactive”.

As to `CC1=NS(=O)(=O)c2cc(Cl)ccc2N1`, the Potency entry is “inactive”.

Regarding `CN(C)CC[C@@H](c1ccc(Br)cc1)c1ccccn1`, the Potency result is “inactive”.

For `CCn1nc(C(=O)O)c(=O)c2cc3c(cc21)OCO3`, the Potency entry is “inactive”.

As to `CCCN1C[C@H](CSC)C[C@@H]2c3cccc4[nH]cc(c34)C[C@H]21`, the Potency entry was “inactive”.

With `CCN(CC)CCCN(c1ccccc1)C1Cc2ccccc2C1`, the Potency result was “inactive”.

For the compound `CN(C(=O)CCCOc1ccc2[nH]c(=O)ccc2c1)C1CCCCC1`, the Potency entry was “inactive”.

On to `CN1CCN(CC(=O)N2c3ccccc3C(=O)Nc3cccnc32)CC1`, for which the activity change, negative = cytotoxicity is 8.41% [at 4.84 µM] (inactive).

Turning to `NC1=NCC2c3ccccc3Cc3ccccc3N12` (configuration not stated), the Potency entry was “inactive”.

`COc1ccc2c(c1OC)C(=O)O[C@@H]2[C@H]1c2c(cc3c(c2OC)OCO3)CCN1C`: the Potency result was “inactive”.

Turning to `COc1ccc(CN(CCN(C)C)c2ccccn2)cc1`, the Potency result was “inactive”.

On to `COCCOC(=O)C1=C(C)NC(C)=C(C(=O)OC(C)C)C1c1cccc([N+](=O)[O-])c1` (configuration not stated), for which the Potency result was “inactive”.

Consider `Cc1cccc(C)c1NC(=O)C(C)N` (configuration not stated), for which the Potency entry was “inactive”.

On to `CC(C)NCC(O)c1cc(O)cc(O)c1` (configuration not stated), for which the Potency result was “inactive”.

`C[C@]12CC[C@@H]3c4ccc(O)cc4C[C@@H](CCCCCCCCCS(=O)CCCC(F)(F)C(F)(F)F)[C@H]3[C@@H]1CC[C@@H]2O` (some centres not stated): the Potency entry was “inactive”.

`C#CCN(C)CCCOc1ccc(Cl)cc1Cl`: the Potency entry was “inactive”.

In the case of `CNCCCN1c2ccccc2CCc2ccccc21`, the Potency result was “inactive”.

In the case of `COCCc1ccc(OCC(O)CNC(C)C)cc1` (configuration not stated), the Potency result is “inactive”.

On to `CC(=O)[C@@]1(O)CC[C@H]2[C@@H]3CCC4=CC(=O)CC[C@]4(C)[C@H]3CC[C@@]21C`, for which the Potency result is “inactive”.

For `CCOC(=O)C1=C(C)NC(C)=C(C(=O)OC)C1c1cccc(Cl)c1Cl` (configuration not stated), the Potency entry was “inactive”.

As for `O=C(CCCN1CCC(O)(c2cccc(C(F)(F)F)c2)CC1)c1ccc(F)cc1`, the Potency entry was “inactive”.

Consider `CN(C)CCN(Cc1cccs1)c1ccccn1`, for which the Potency entry was “inactive”.

Turning to `CCCCNc1c(C(=O)OCC)c(C)nc2c1cnn2CC`, the Potency result is “inactive”.
